In all, about 310,000 compounds went through this assay and about 11,000 (3.5%) were called active. Not shown: some 4% with an inconclusive outcome. The call rests on the fitted dose curve; in most records, active means well fitted inhibition curve with a large enough effect; inconclusive means small, poorly fitted or top-dose-only effect, or another doubt; inactive means no such curve, though single readings can be large or run the other way. This excerpt belongs to a sample that is enriched for actives. Non-standard residues stand in square brackets, D forms with d. Residues, ends and D or L forms follow the SMILES beside them. *: point of attachment. PhAc = O=C(Cc1ccccc1)*
These molecules were tested against 4'-phosphopantetheinyl transferase ffp (Bacillus subtilis) (UniProt Q9F4F7) (assay: qHTS Assay for Inhibitors of Bacillus subtilis Sfp phosphopantetheinyl transferase (PPTase)). Conditions: Biochemical Sfp PPTase activity.
Outline: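 With Hepes-Na pH 7.6 buffer containing 10 mM MgCl2, Sfp (15 nM) modified BHQ-2-YbbR (12.5 uM) using rhodamine-CoA (5 uM). Two reads 30 minutes apart at 525/598 nm yielded each well's rate.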
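Further: the enzyme is Sfp with the accession as filed and its product quenches rhodamine fluorescence.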
Potency means the concentration at half of the fitted maximal effect.
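Wherever largest response in the series, negative = inhibition is given: 0% = enzyme reaction without inhibitor and -100% = no enzyme wells.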

Row | Structure (SMILES) | largest response in the series, negative = inhibition | Potency
1 | C[C@H](NC(=O)C1CC(=O)N(c2ccc3c(c2)OCO3)C1)C(=O)NCc1ccco1 (some centres undefined) | 4.65% (inactive) | 
2 | Cc1cnc(CNc2ncncc2-c2ccccc2Cl)cn1 |  | 79.4 µM (active)
3 | Cc1ccc(NS(=O)(=O)c2ccc(C)c(NC(=O)COc3ccc4ccccc4c3)c2)c(C)c1 | -28.6% (inactive) | 
4 | CC(O)c1ccc(OCCN(C)c2ccccn2)cc1 (centres undefined) | -0.377% (inactive) | 
5 | COc1ccc(-c2onc3ccc(C(C)=O)cc23)cc1 | 15.7% (inactive) | 
6 | Cc1ccccc1NC(=O)CSc1nc2ccc(Nc3nc(N4CCOCC4)nc(N4CCOCC4)n3)cc2s1 | -16.9% (inactive) | 
7 | COC(=O)/C=C\C(=O)Nc1cccc([N+](=O)[O-])c1 |  | 3.55 µM (active)
8 | COc1ccc(N2C(=O)CC(SC(C)C)C2=O)cc1 (centres undefined) | 7.97% (inactive) | 
9 | CCCCCCC(=O)N(O)C1CC(=O)N(c2ccccc2)C1=O (centres undefined) |  | 7.08 µM (active)
10 | CC(C)C[C@@H](NC(=O)[C@H]1CCCN1C(=O)Cc1ccccc1)C(N)=O (PhAc-[dP]-[dL]-NH2) | 21.3% (inactive) | 
11 | NS(=O)(=O)c1ccc(CNC(=O)c2cccc(Oc3ccccc3)c2)cc1 | 5.75% (inactive) | 
12 | COc1ccc(-c2nnc3ccc(SCc4ccccc4)nn23)cc1 | -4.23% (inactive) | 
13 | Cc1cccn2cc(-c3cccc(S(=O)(=O)N4CCCCC4)c3)nc12 | -2.13% (inactive) | 
14 | O=C(COc1ccccc1Cl)N1CCCCCCC1 | 23.9% (inactive) | 
15 | CCc1cccc(C)c1N1C(=O)CN(Cc2ccccc2)C1=S | 13.8% (inactive) | 
16 | Cc1cccc(N2CCN(C(=O)c3cccc(N4C(=O)C5C6C=CC(C6)C5C4=O)c3)CC2)c1C (centres undefined) | 14.6% (inactive) | 
17 | O=C(NNC(=S)Nc1ccc(Br)cc1Cl)c1ccco1 | 12.1% (inactive) | 
18 | S=C(c1ccc(-c2ccccc2)o1)N1CCCCC1 |  | 8.91 µM (active)
19 | Cc1ccc(CNC(=O)C2(C(F)(F)F)C/C(=C\CCO)CCCO2)o1 (centres undefined) |  | 50.1 µM (active)
20 | Cc1ccccc1CNC(=O)CCC(=O)N1Cc2ccccc2Oc2ncccc21 | 19% (inactive) | 
21 | Cc1cccnc1NC(=O)CSc1nnc(COc2ccc(C(C)C)cc2)n1C | -2.86% (inactive) | 
22 | OCCN1CCN(C(=S)c2ccc(-c3ccccc3)cc2)CC1 |  | 7.08 µM (active)
23 | CSc1n[nH]c(=S)n1N |  | 44.7 µM (active)

Row | Structure (SMILES) | largest response in the series, negative = inhibition | Potency
24 | COc1cc(COCC(O)CN2CCN(Cc3ccc4c(c3)OCO4)CC2)cc(OC)c1OC (centres undefined) | 8.76% (inactive) | 
25 | Cc1ccc(-c2ccc(=O)n(Cc3ccc(F)cc3Cl)n2)cc1 | -21.9% (inactive) | 
26 | O=C(NN1C(=O)C2C3C=CC(C4CC34)C2C1=O)c1ccc(Cl)cc1 (centres undefined) | 27.6% (inactive) | 
27 | CCOC(=O)[C@H]1[C@H]2COc3cc(OC)ccc3[C@@H]2N2C(=O)N(c3ccc(Br)cc3)C(=O)[C@@]12C | 5.98% (inactive) | 
28 | O=C(CSc1nnc(-c2ccco2)n1CC1CCCO1)c1ccccc1 (centres undefined) |  | 50.1 µM (active)
29 | CCCc1nnc(NC(=O)CN2C(=O)c3ccccc3S2(=O)=O)s1 |  | 22.4 µM (active)
30 | CSc1ccc(CCNC(=O)CS(=O)(=O)Cc2nc(-c3ccccc3F)oc2C)cc1 | 17.7% (inactive) | 
31 | O=C(COc1ccc(S(=O)(=O)Nc2cccc(C(F)(F)F)c2)cc1)N1CCOCC1 | 9.23% (inactive) | 
32 | O=C(Cc1ccccc1)n1nc(-c2ccccc2)nc1NCc1ccco1 | 0.0328% (inactive) | 
33 | CCOc1ccccc1NS(=O)(=O)c1c[nH]c(C(=O)OC)c1 | 4.59% (inactive) | 
34 | COc1ccc(C(C)C)cc1S(=O)(=O)Nc1ncn[nH]1 | 16.1% (inactive) | 
35 | CCOC(=O)c1ccc(NC(=O)c2cccnc2)cc1 | 10.5% (inactive) | 
36 | Fc1ccc(/C=N/Nc2nc(-c3cccnc3)nc3ccccc23)cc1 |  | 31.6 µM (active)
37 | N#Cc1ccc(/C=C2\CCn3c2nc2cc(C(=O)O)ccc2c3=O)cc1 | 31.1% (inactive) | 
38 | O=C(NCc1ccco1)c1cccn2c(=O)c3c4c(sc3nc12)CCCC4 |  | 44.7 µM (active)
39 | CCOC(=O)C1Sc2[nH]c(=O)sc2C(c2ccc(Cl)cc2)C1C(=O)OCC (centres undefined) |  | 22.4 µM (active)
40 | O=C(Nc1ccccc1Cl)Nc1cccc2cccnc12 | 2.31% (inactive) | 
41 | CCC(=O)NC(=S)Nc1ccc(NC(=O)c2ccco2)c(Cl)c1 |  | 39.8 µM (active)
42 | CCOC(=O)c1c(NC(=S)NC(=O)c2ccco2)sc2c1CCCC2 | -0.0002% (inactive) | 
43 | COc1cc(/C=C2/C(=O)ON=C2C)ccc1OCc1cccc(F)c1 | -29.4% (inactive) | 
44 | O=C(CCC1CCCN(C(=O)c2ccc(F)c(F)c2)C1)N1CCN(c2ccccn2)CC1 (centres undefined) | 7.09% (inactive) | 
45 | O=S(=O)(c1ccc(NC(=S)NN=C(C2CC2)C2CC2)cc1)N1CCOCC1 |  | 44.7 µM (active)
46 | CCN(CC)c1ccc(C(=O)N/N=C(\C)c2cccc(OC)c2)cc1 | -1.28% (inactive) | 

Row | Structure (SMILES) | largest response in the series, negative = inhibition | Potency
47 | COC(=O)COc1ccc2c(c1C)O/C(=C\c1ccco1)C2=O |  | 50.1 µM (active)
48 | Cc1cccc(N2C(=O)SC(SC(=Nc3ccccc3)Nc3ccccc3)C2=O)c1 (centres undefined) |  | 10 µM (active)
49 | CCO/C=C1\C(=O)N(c2ccc(OCC)cc2)C(=O)c2ccccc21 | 3.31% (inactive) | 
50 | CNc1ccc(NC(C)=O)cc1[N+](=O)[O-] | 18.8% (inactive) | 
51 | CC(C(=O)NC1CCCCC1)N1C(=O)c2cccc3cccc1c23 (centres undefined) | 4.03% (inactive) | 
52 | COc1ccc(Cn2c(=S)[nH]c3cc(C(=O)N4CCCCC4)ccc3c2=O)cc1 | -3.09% (inactive) | 
53 | CC(C)C(C)NC(=O)COc1nc2ccccc2nc1N(C)C1CCCCC1 (centres undefined) | -0.152% (inactive) | 
54 | Cc1cc(C(F)(F)F)nc(SCC(=O)Nc2nccs2)n1 | -13.1% (inactive) | 
55 | Cc1ccc(OCC(=O)NC(C)c2ccccc2)cc1C (centres undefined) | -3.78% (inactive) | 
56 | CN1CCN(c2ncc3nc(-c4ccc(Cl)cc4)c(=O)n(-c4ccccc4)c3n2)CC1 | -4.61% (inactive) | 
57 | CCC(C)Sc1nc2c(cnn2-c2ccc(F)cc2)c(=O)[nH]1 (centres undefined) | -3.22% (inactive) | 
58 | O=C(CN1C(=O)COc2ccc(Cl)cc21)N1CCOCC1 | 9.91% (inactive) | 
59 | COc1cc2c(cc1OC)[C@@H](Cc1cc(OC)c(OC)c(OC)c1)[N+](C)(CCCOC(=O)CC/C=C/CCC(=O)OCCC[N+]1(C)CCc3cc(OC)c(OC)cc3[C@H]1Cc1cc(OC)c(OC)c(OC)c1)CC2 (some centres undefined) | -3.12% (inactive) | 
60 | CCCCN=C1C([N+](=O)[O-])=CC=C2C1=NC1(CCCCC1)N2O |  | 28.2 µM (active)
61 | CCc1ccc(N(C(=O)c2csnn2)C(C(=O)NC2CCCCC2)c2cccnc2)cc1 (centres undefined) | -9.84% (inactive) | 
62 | CC(C)C(=O)Nc1ccc2oc(=O)ccc2c1 | 13.6% (inactive) | 
63 | O=C(N/N=C/c1ccccn1)C12CC3CC(CC(C3)C1)C2 | -35% (inactive) | 
64 | Cc1nc2sc(C(c3ccco3)N3CCOCC3)c(O)n2n1 (centres undefined) | -2.77% (inactive) | 
65 | CCCCn1c(-c2cccc(C)c2)nc2cc3[nH]c(=O)c(C(C)C)nc3cc21 | -18.3% (inactive) | 
66 | C/[N+]([O-])=C\c1ccc([N+](=O)[O-])o1 | 10% (inactive) | 
67 | O=S(=O)(NCc1ccccc1)c1ccc(S(=O)(=O)N2CCCC2)cc1 | -13.6% (inactive) | 
68 | COc1ccc(-c2nc3c(c4c2C[C@H](c2ccccc2)OC4)CN(C(=O)C2CC2)CC3)c(C)c1 | 12.8% (inactive) | 
69 | NCCCNCCCCN(CCCN)/[N+]([O-])=N/O | -7.71% (inactive) | 

Row | Structure (SMILES) | largest response in the series, negative = inhibition | Potency
70 | O=C(Nc1ccncc1)Nc1ccc(F)cc1 | 14.5% (inactive) | 
71 | CC1(C)Cc2ccccc2-c2[nH]c(=S)[nH]c(=O)c21 | 2.54% (inactive) | 
72 | O=C(c1ccc(S(=O)(=O)N2CCCC2)cc1)N1CCN(c2ccccc2F)CC1 | 11.7% (inactive) | 
73 | O=C(CCNC(=O)C1CCN(S(=O)(=O)c2ccccc2)CC1)NC1CC1 | 5.65% (inactive) | 
74 | O=C(Nc1ccccc1Cl)Nn1cnnc1 | 10.7% (inactive) | 
75 | O=C1CCC(=O)N(O)CCCCCNC(=O)CCC(=O)N(O)CCCCCNC(=O)CCC(=O)N(O)CCCCCN1 |  | 89.1 µM (active)
76 | COC(=O)C1=C(C(=O)OC)[C@@H]2N(C)c3ccccc3[C@@]23C[C@@H](C(=O)OC)N(S(=O)(=O)c2ccc(Br)cc2)C3=N1 | 14% (inactive) | 
77 | COc1ccc(Cl)cc1NS(=O)(=O)c1cccc(C(=O)NCC2CCCO2)c1 (centres undefined) | 12.9% (inactive) | 
78 | CC(C)(C)c1ccc(CN2C(=O)c3ccccc3S2(=O)=O)cc1 | -8.95% (inactive) | 
79 | CCCN(CCc1ccccc1)C1CCc2c(O)cccc2C1 (centres undefined) | 21.2% (inactive) | 
80 | CCc1ccc(NC(=O)Cn2nnc(C(=O)NCc3ccc(OC)cc3)c2N)cc1 | 4.14% (inactive) | 
81 | O=C(O)CN1c2cccc3cccc(c23)S1(=O)=O | -16.8% (inactive) | 
82 | COc1cccc(CNS(=O)(=O)c2ccc3c(c2)CC(C)N3C(=O)C2CCC2)c1 (centres undefined) | 20.3% (inactive) | 
83 | Cc1cccc(NC(=O)c2sc3nc4c(c(-c5ccco5)c3c2N)CCC4)c1 | -15.6% (inactive) | 
84 | CC(C)(C)NCCCOc1ccc(Cl)cc1C(C)(C)C |  | 50.1 µM (active)
85 | COc1ccccc1NC(=O)CSc1nc2sc3c(c2c(=O)n1-c1ccccc1)CCN(C)C3 | -13.2% (inactive) | 
86 | O=[N+]([O-])c1ccc(N=Cc2c(O)ccc3ccccc23)cc1 | -6.3% (inactive) | 
87 | CC(=O)Nc1cccc(C(=O)Nc2nc(C)cs2)c1 | -6.97% (inactive) | 
88 | CN(CCO)S(=O)(=O)c1ccc2c(c1)C(=O)c1cc(S(=O)(=O)N(C)CCO)ccc1-2 | 0.575% (inactive) | 
89 | Cc1ccc(C(=O)Oc2ccc(C(=S)N3CCOCC3)cc2)cc1 | -21.7% (inactive) | 

Source: PubChem BioAssay AID1490 (National Center for Advancing Translational Sciences (NCATS), 2009)
